Screening results deposited in PubChem BioAssay by National Center for Advancing Translational Sciences (NCATS).
Sampled rows, rich in hits. Any-hit rate of the full collection: about 3.1%.
PLK1 PBD block = qHTS for Inhibitors of PLK1-PDB (polo-like kinase 1 - polo-box domain): Primary Screen | hit rate 2.8% among 360,000 | Serine/threonine-protein kinase PLK1 (Homo sapiens), P53350 | Plk1 PBD binding of FITC phosphopeptide, fluorescence polarization | Potency, µM, for inactives: max response, negative = inhibition, most hits filed as inhibitors; also: potency is read from the fitted curve at half-maximal effect; series mostly up to about 57 µM; % is scaled to controls: 0 for no effect and ±100 for the full control effect; nearly all actives have a fitted effect of over 65% in size
Target sequence (P53350 whole entry, looked up, the tested form may be a part): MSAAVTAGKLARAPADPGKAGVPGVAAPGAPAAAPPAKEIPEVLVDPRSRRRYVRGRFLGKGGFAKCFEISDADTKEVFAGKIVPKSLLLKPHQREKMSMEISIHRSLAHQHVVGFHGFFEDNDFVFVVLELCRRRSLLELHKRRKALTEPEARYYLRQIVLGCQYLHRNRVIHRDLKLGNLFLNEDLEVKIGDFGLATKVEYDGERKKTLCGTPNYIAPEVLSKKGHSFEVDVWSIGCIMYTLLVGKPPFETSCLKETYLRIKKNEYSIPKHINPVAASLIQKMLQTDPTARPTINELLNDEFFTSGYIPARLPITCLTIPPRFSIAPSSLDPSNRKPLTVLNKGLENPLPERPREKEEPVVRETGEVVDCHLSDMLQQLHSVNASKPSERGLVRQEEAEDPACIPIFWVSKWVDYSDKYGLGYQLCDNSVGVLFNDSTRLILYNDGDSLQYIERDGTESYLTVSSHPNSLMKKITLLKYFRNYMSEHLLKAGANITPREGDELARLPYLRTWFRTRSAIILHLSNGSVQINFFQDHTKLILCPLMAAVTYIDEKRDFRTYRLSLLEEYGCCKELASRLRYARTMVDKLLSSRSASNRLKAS
TSHR antagonist = Antagonists of the Thyroid Stimulating Hormone Receptor: HTS campaign. TSHR-expressing cells, TSH-stimulated cAMP HTRF, 2 h; stronger effect = lower value. activity change, negative = inhibition, % at 11.5 µM. hit rate 0.2% among 330,000. AID 504810, 2011;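 active = activity change below a set negative limit, meaning inhibition stronger than a set level, cut at about -70% in these data; inconclusive = activity change between two set negative limits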; also: % is scaled to controls: 0 for no effect and ±100 for the full control effect
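TSHR-expressing cells were treated with compounds, then stimulated with TSH at EC80 (4nM final) for 2 hours at 37 deg C. Cellular cAMP was measured by HTRF competition between lysate cAMP and cAMP-d2 for a cryptate-labelled anti-cAMP antibody.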
VDR inhibitor = Inhibitors of the vitamin D receptor (VDR): qHTS. hit rate 0.93% among 400,000. AID 504847, 2011. Vitamin D3 receptor (Homo sapiens), P11473. VDR-SRC2-3 peptide fluorescence polarization, 2 h. Potency, µM, inactives show max response, negative = inhibition, most hits filed as inhibitors; also: potency is read from the fitted curve at half-maximal effect; % is scaled to controls: 0 for no effect and ±100 for the full control effect
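Measured by FP: displacement of SRC2-3 coactivator peptide from VDR by library compounds, following a two-hour ambient incubation.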
Vif-A3G inh = qHTS for Inhibitors of Vif-A3G Interactions: qHTS; hit rate 0.076% among 410,000; DNA dC->dU-editing enzyme APOBEC-3G (Homo sapiens), Q9HC16; HeLa A3G-eYFP + Vif (tagged APOBEC3G with the HIV-1 protein that degrades it), YFP fluorescence, overnight; Potency, µM (doses to about 46.1 µM), without a hit: top-dose activity, negative = active, usual class: inhibitors; AID 602310, 2012; also: potency is read from the fitted curve at half-maximal effect; % is scaled to controls: 0 for no effect and ±100 for the full control effect; nearly all actives have a fitted effect of over 60% in size
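Read-out is eYFP fluorescence (Ex 488/Em 500-530) from Vif-expressing HeLa A3G-eYFP cells; more signal means A3G escaped Vif-mediated degradation. Cells plated overnight, compound pinned in, incubated overnight at 37 deg C.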
Vif-A3F inh = qHTS for Inhibitors of Vif-A3F Interactions: qHTS. HeLa A3F-eYFP + Vif (tagged APOBEC3F with the HIV-1 protein that degrades it), YFP fluorescence increase. Potency, µM (highest dose often 46.1 µM), inactives show at the top dose activity, negative = active. hit rate 0.2% among 390,000. AID 602313, 2012; also: potency is read from the fitted curve at half-maximal effect; % of control where 0% means no effect; nearly all actives have a fitted effect of over 65% in size
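Fluorescence increase (Ex 488/Em 500-530) after overnight compound treatment at 37 deg C flags inhibition of Vif-driven A3F-eYFP loss in stable HeLa A3F-eYFP/Vif cells seeded overnight beforehand.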
USP1 UbRho = Inhibitors of USP1/UAF1: Hit Validation in Primary Assay; Potency, µM (series often up to 56.8 µM), for inactives: at the highest dose activity change, negative = inhibition, hits mostly inhibitors; AID 540327, 2011; Ub-Rhodamine cleavage, fluorescence kinetic read; hit rate 50% among 50; shares compounds with VDR inhibitor
VDR inh confirm = qHTS for Inhibitors of the vitamin D receptor (VDR): Hit Validation in Primary Screen. shares compounds with VDR inhibitor. AID 602199, 2012. VDR-coactivator inhibition assay, qHTS confirmation. Potency, µM, usual class: inhibitors. hit rate 89% among 840; also: potency is read from the fitted curve at half-maximal effect
VDR FP = qHTS for Inhibitors of the vitamin D receptor (VDR): Hit Validation using a Fluorescein Assay; shares compounds with VDR inhibitor; hit rate 48% among 840; AID 602200, 2012; VDR-coactivator binding, fluorescein fluorescence polarization; Potency, µM (doses to about 57.1 µM), for inactives: at the highest dose activity change, negative = inhibition, usual class: inhibitors; also: potency is read from the fitted curve at half-maximal effect
VDR bla reporter = qHTS for Inhibitors of the vitamin D receptor (VDR): Hit Validation using a Beta-Lactamase Assay; shares compounds with VDR inhibitor; hit rate 23% among 840; VDR beta-lactamase reporter cells, FRET ratio; cells co-treated with VDR agonist LG190178; Potency, µM (titrated, usually from 46.1 µM), for the others: at the top dose activity change, negative = inhibition, most hits filed as inhibitors; AID 602202, 2012; also: potency is read from the fitted curve at half-maximal effect; % is scaled to controls: 0 for no effect and ±100 for the full control effect
VDR viability = qHTS for Inhibitors of the vitamin D receptor (VDR): Hit Validation using a Cytotoxicity Assay | shares compounds with VDR inhibitor | cytotoxicity counter-screen, cell viability, qHTS | Potency, µM (series often up to 48.3 µM), without a hit: at the highest dose activity change, negative = cytotoxicity, most hits filed as cytotoxic | hit rate 18% among 840 | AID 602204, 2012;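 also: potency is read from the fitted curve at half-maximal effect; plate controls were DMSO for no effect and high-concentration cycloheximide for full effect; nearly all actives have a fitted effect of over 75% in size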
An asterisk follows results filed as active; ? = inconclusive; . = not tested or not shown; ! = not confirmed by another sample. Unless noted, calls follow the shape of the dose curve; as a rule, active = well fitted curve in the direction sought with a large enough effect; inconclusive = small, poorly fitted or top-dose-only effect, or another doubt; inactive = no such curve, though single readings can be large; an effect the other way counts as inactive or inconclusive.

SMILES	PLK1 PBD block	TSHR antagonist	VDR inhibitor	Vif-A3G inh	Vif-A3F inh	VDR inh confirm	VDR FP	VDR bla reporter	VDR viability	others
O=C1c2ccccc2CCC1CNCCc1ccc(O)cc1 (stereo not given)	.	.	2.8µM*	.	.	14*	28µM*	?	?
COc1cccc(/C=C/c2[nH]c(=O)[nH]c(=O)c2[N+](=O)[O-])c1O	?	-11	22µM*	0%	?	21*	?	14%	24%
Cc1ccc(-c2nnc3ccc(SCC(=O)c4ccccc4)nn23)cc1	.	.	1%	6%	.	.	.	.	.
CC(=C\c1ccccc1)/C=C1/SC(=S)N(CCC(=O)Nc2ccccn2)C1=O	.	-18	.	.	.	.	.	.	.
COc1ccc(C2C=C3CN(C(=O)OC(C)(C)C)S(=O)(=O)C3CC2OC(=O)c2cccc(C)c2)cc1 (stereo not given)	.	.	-2%	2%	.	.	.	.	.
CC(C)(C)n1ncc2c(=O)n(Cc3cccc(C(F)(F)F)c3Cl)cnc21	.	.	.	-2%	.	.	.	.	.
COc1ccc([N+](=O)[O-])c(S(=O)(=O)c2ccccc2)n1	9.5µM*	-8	32µM*	-8%	-1%	15*	?	18µM*	16µM*
CCOC(=O)CCSc1n[nH]c(=S)s1	?	33	17%	-3%	0%	.	.	.	.
C=C(C)[C@@H]1C2=CC(C(=O)OC)=C(C[C@@H](C(=C)C)[C@H]3O[C@H]3C3=C[C@H]1OC3=O)O2	.	.	20µM*	.	.	7.1*	14µM*	?	17µM*
COc1ccc(OCc2nn3c(-c4cccc(OC)c4)nnc3s2)cc1	-1%	6	-7%	1%	-6%	.	.	.	.
CC(=O)Nc1ccc(C2=NNC(=Nc3cccc(S(=O)(=O)N(C)C)c3)SC2)cc1	19µM*	-2	?	-9%	-21%	13*	13µM*	?	?
O=C(CCCC(=O)c1ccc(O)cc1)c1ccc(O)cc1	6%	-8	-13%	-13%	8%	.	.	.	.
O=C(/C=C/c1ccccc1Cl)Nc1ccccc1	1%	-13	11%	0%	7%	.	.	.	.
COc1ccc(CN(Cc2ccccc2)C(=O)COC(C)=O)cc1COc1ccc(NC(C)=O)cc1	.	.	-1%	.	.	.	.	.	.
CC1=NN(c2ccccc2)C(=O)/C1=C\C=C\c1ccccc1	0%	-5	40µM*	-25%	0%	19*	?	?	-25%
COc1cc2c(cc1OC)/C(=C/C(=O)c1ccc(C)cc1)NCC2	-12%	-1	1%	-1%	-1%	.	.	.	.
Cc1onc(-c2ccccc2)c1C(=O)Nc1nnc(COc2ccc(Cl)cc2)s1	1.3µM*	-27	20µM*	-1%	1%	6.7*	?	-5%	-18%
C[C@@H](O)[C@H]1C(=O)N2C(C(=O)O)=C(SCCN=CN)C[C@H]12	.	-7	4%	.	.	.	.	.	.
Nc1c(N2CCCC2)cc(Cl)c2nonc12	21µM*	-1	?	1%	-17%	5*	2.8µM*	3%	7%
Cc1cc(C)c(OCCN2CCOCC2)c(Cl)c1	-4%	-1	-9%	1%	1%	.	.	.	.
Cc1ccc(CN(Cc2ccco2)c2cnc(S(C)(=O)=O)nc2C(=O)Nc2ccc(Br)cc2)o1	.	.	0%	1%	-2%	.	.	.	.
C=CCn1c(O)c(C2=c3ccccc3=NC2=O)c2ccccc21	17µM*	18	20µM*	-17%	10%	17*	?	?	?
CCOC(=O)C1=CC[C@@H](c2ccccc2)N(S(=O)(=O)c2ccc(C)cc2)[C@H]1C	-8%	.	.	0%	.	.	.	.	.
O=C(c1ccccc1)C(CCC(CN1CCOCC1)C(=O)c1ccccc1)CN1CCOCC1 (stereo not given)	-7%	-32	?	-25%	-4%	?	?	21µM*	29%
Cc1ccc(CNC(=O)c2cn(C)c(=O)c3c2c2ccccc2n3C)o1	-11%	0	-9%	0%	2%	.	.	.	.
SMILES	PLK1 PBD block	TSHR antagonist	VDR inhibitor	Vif-A3G inh	Vif-A3F inh	VDR inh confirm	VDR FP	VDR bla reporter	VDR viability	others
CC1=NNC(=O)/C1=C\c1cn(-c2ccccc2)nc1-c1cccs1	2.7µM*	-5	10µM*	-24%	-2%	3.8*	?	16µM*	9.2µM*
O=C(Nc1cccc(S(=O)(=O)Nc2ccccc2F)c1)c1ccc2ccccc2n1	1.9µM*	-32	16µM*	-8%	-4%	3.8*	?	-19%	-38%
Clc1ccc(C[n+]2csc3ccccc32)cc1	27µM*	-7	50µM*	0%	-7%	15*	?	19%	4%
CCOC(=O)c1c(NC(=O)CSc2nnnn2-c2ccc(OC)cc2)sc(C)c1C	2.1µM*	6	18µM*	0%	-6%	?	?	7%	24%
CC1(C)CC(=O)C(C(c2ccncc2)C2C(=O)CC(C)(C)CC2=O)C(=O)C1	-9%	-6	10%	-3%	3%	.	.	.	.
O=C(OCn1ncc(Cl)c(Cl)c1=O)c1cccc(C(F)(F)F)c1	?	?	?	?	4%	.	.	.	.
Cc1c(NC(=O)CSc2nnc(COc3ccccc3)n2-c2ccccc2)c(=O)n(-c2ccccc2)n1C	6%	7	-4%	2%	-1%	.	.	.	.
CN(C)c1ccc(-c2nccc(NCc3cccs3)n2)cc1	.	.	-20%	.	.	.	.	.	.
